Source: PubChem BioAssay
Only some compounds are listed: those with a hit (about 1.6% of all), similar ones and a draw of the others.
HUVEC tox IL1B: toxic to HUVEC cells under IL-1B stimulation | HUVEC cell count loss, Hoechst imaging, IL-1B stimulated | cell count reduction, % at 2 µM | 0.41% of 94,000 active | AID 845;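 active = cell count reduction more than 3 SD above the screen-wide mean, cut at about 70% in these data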
TNFa cytotox: toxic to HUVEC cells under TNF alpha stimulation; 0.17% of 93,000 active; AID 848; cell count reduction, % at 2 µM; HUVEC TNFalpha-stimulated, Hoechst cell count, imaging;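 active = cell count reduction exceeding the screen mean by over 5 SD, scaled to untreated wells per plate, cut at about 78% in these data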;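 also: cells counted after 24 h of TNF alpha exposure following the 1 h pretreatment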
VCAM1 TNFa inh: reduces TNF alpha induced VCAM1 expression in HUVEC; AID 802; HUVEC TNFa-induced VCAM-1 immunofluorescence, high-content imaging; inhibition, % at 2 µM; 0.48% of 95,000 active;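 active = inhibition above the batch mean plus 3 SD, with images confirmed as a hit by eye, cut at about 37% in these data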
NFkB transloc inh: blocks IL-1B driven NFkB nuclear translocation in HUVEC cells; 0.43% of 94,000 active; inhibition, % at 2 µM; HUVEC IL-1B NFkB p65 nuclear translocation imaging;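 active = inhibition above about 30% together with a positive call from visual inspection of the well image, limit read from the data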;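 also: nuclear over cytoplasmic p65 intensity ratio measured by imaging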
F-actin modifier: alters cytoskeleton assembly in HUVEC cells. HUVEC TNFa F-actin phalloidin imaging, high content. inhibition, % at 2 µM. 0.18% of 91,000 active. AID 836;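 active = inhibition above the batch mean plus 3 SD and confirmed as a hit by visual image inspection, cut at about 30% in these data, passing the limit was not always enough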
IL1B NFkB pot: enhances IL-1B driven NFkB nuclear translocation; HUVEC IL-1B NFkB p65 nuclear translocation imaging; 0.3% of 94,000 active; activation, % at 2 µM;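 active = activation above 40%, about the mean plus 3 SD, also judged a hit on visual image review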;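 also: percent activation is computed from the nuclear over cytoplasmic p65 intensity ratio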
Numbers stand for hits; - = inactive; ? = inconclusive; . = no result shown.

SMILES	HUVEC tox IL1B	TNFa cytotox	VCAM1 TNFa inh	NFkB transloc inh	F-actin modifier	IL1B NFkB pot
CC(C)(C)Cc1nnc(NS(C)(=O)=O)s1	-	-	-	-	-	-
CC(NS(=O)(=O)c1ccccc1)C(=O)Nc1ccc(S(N)(=O)=O)cc1 (stereo not drawn)	-	-	-	-	-	-
COC(=O)Oc1ccc(/C=N/NC(=O)CSCc2ccccc2Br)cc1OC	-	-	-	-	-	-
CCOC(=O)c1sc2cc([N+](=O)[O-])cc(SCC(=O)OC)c2c1N	-	-	-	-	-	50.7
Cc1cc(NC(=O)Cn2c(C)nc3ccccc3c2=O)ccc1Br	-	-	-	-	-	-
Cc1cccc(N(CC(=O)NC2CCCC2)C(=O)c2cc3cc4cccc(C)c4nc3s2)c1C	-	-	-	-	-	-
COc1ccc2cc(CN(CCc3ccccc3)Cc3nnnn3Cc3ccco3)c(=O)[nH]c2c1	-	-	-	.	-	168
O=Cc1cc2ccccc2nc1SCc1ccc(Cl)c(Cl)c1	-	-	72	34	-	-
CCOC(=O)C=C1CCN(c2ncc(C(F)(F)F)cc2Cl)CC1	-	-	-	-	-	-
COCC(=O)N(Cc1cc2cc(OC)ccc2[nH]c1=O)c1ccc(C)cc1	-	-	-	-	-	-
Cc1ccc(S(=O)(=O)NNc2nc3ccccc3nc2C(F)(F)F)cc1	-	-	-	-	-	-
O=C1c2ccccc2NC(c2ccncc2)N1c1ccccn1 (stereo not drawn)	-	-	-	62	-	-
CCCn1c(SCC#N)nc2c(c1=O)C1(CCCC1)Cc1ccccc1-2	92.8	-	-	-	-	-
Cc1ccc2[nH]c(=O)c(CN(Cc3ccccc3)Cc3nnnn3C3CCCC3)cc2c1	72	-	-	-	-	-
CCC(C)Sc1nc(O)cc(=O)[nH]1 (stereo not drawn)	-	78.3	-	-	-	-
O=C(c1ccco1)N1CCN(C(=O)N2c3ccccc3Sc3ccccc32)CC1	-	-	82.7	-	-	-
Nc1nc2c3ccccc3nc(Cc3ccccc3)n2n1	-	-	93.2	-	-	-
CCOc1ccc(C2/C(=C(\O)c3c(C)[nH]c(C(=O)OC)c3C)C(=O)C(=O)N2CCN(C)C)cc1 (stereo not drawn)	-	-	92.2	-	-	-
COC(=O)CSc1nnc(-c2ccc(S(=O)(=O)NCc3cccs3)cc2)o1	-	-	-	-	-	45
Cc1cccn2cc(-c3ccccc3)nc12	-	-	-	-	-	-
CCOC(=O)c1nn(-c2ccccc2C)c2nc(-c3ccc(Cl)cc3)c(C#N)c(=O)n12	-	-	-	-	-	-
O=C(CSc1ncnc2c1nnn2Cc1ccccc1F)N1CCN(c2ccccc2)CC1	-	-	-	-	-	-
COC(=O)c1ccc2c(c1)C(C)(C)C(/C=C/c1ccc(OC)c(OC)c1OC)=[N+]2C	-	-	-	37	-	-
Cc1cc(C)c(/C=N/NC(N)=O)c(C)c1/C=N/NC(N)=O	-	-	69.2	-	-	-
CC1=C(C(N)=O)C(c2ccc(Cl)cc2Cl)n2ncnc2N1 (stereo not drawn)	-	-	-	95.8	-	-
SMILES	HUVEC tox IL1B	TNFa cytotox	VCAM1 TNFa inh	NFkB transloc inh	F-actin modifier	IL1B NFkB pot
CN(N)c1nc(-c2ccccc2)nnc1C(F)(F)F	86	-	-	-	-	-
O=C1NC(Nc2ccccn2)(C(F)(F)F)C(=O)N1c1ccc(F)cc1 (stereo not drawn)	-	-	-	-	-	-
O=C(CCCCCCCC(=O)NCC1CCCO1)NCC1CCCO1 (stereo not drawn)	-	-	-	-	-	-
CCN(CC)C(=O)C(Sc1ccccc1)c1ccccc1 (stereo not drawn)	-	-	-	-	.	-
O=C(NC1CCCCC1)c1ccc(CNc2ccccc2)o1	86	-	-	34	-	-
CCOC(=O)C1=C(C)Nc2nnnn2C1c1ccccc1Cl (stereo not drawn)	-	-	-	-	-	46
Cc1nc(NC(C)C)c2oc3ccccc3c2n1	-	91	78	-	-	-
CCNc1nc(CC)nc2c1oc1ccccc12	-	.	.	-	.	-
CCOC(=O)Cc1csc(NC(NC(=O)OCC)(C(=O)OCC)C(F)(F)F)n1 (stereo not drawn)	-	-	-	-	-	-
COC1(c2ccccc2)NC(=S)NN=C1c1ccccc1 (stereo not drawn)	-	100	?	-	?	-
CCCc1cc(=O)n2c([nH]c3ccccc32)c1C#N	-	-	-	36	-	-
CC(=O)C1=C(C)Nc2ncnn2C1c1ccccc1Cl (stereo not drawn)	-	-	-	-	-	-
COC(=O)[C@H](Cc1ccccc1)NC(=O)NCCC1=CCCCC1	-	-	-	-	.	-
COC(=O)Sc1nc(N2CCOCC2)c2c(c1C#N)CC(C)(C)OC2	-	-	41	-	-	-
COc1ccc(OCc2nc(N)nc(Nc3ccc(C)cc3)n2)cc1	-	-	-	-	-	-
COc1ccc(OCCC(=O)N2CCCCC2)cc1	87.4	-	-	87.6	-	-
CCc1nc(Nc2ccc3c(c2)OCCO3)c2oc3ccccc3c2n1	-	-	-	-	-	-
Cc1ccc(C(=O)Nn2c(O)c(C=C3N=c4ccccc4=N3)sc2=S)cc1	-	-	-	-	-	-
Cc1ccc2c(c1)N1C(=O)c3ccccc3C1C1=C(CC(C)(C)CC1=O)N2 (stereo not drawn)	-	-	-	-	-	-
COc1ccc(S(=O)(=O)NNC(=O)c2csc(-n3nc(C)cc3C(F)(F)F)n2)cc1OC	-	-	-	-	-	52
O=C(Nn1c(O)c(C=C2N=c3ccccc3=N2)sc1=S)c1ccccc1	87.6	-	-	-	-	-
CCOc1ccccc1NC=C1C(=O)OC(C)(C)OC1=O	-	-	-	-	-	-
S=c1[nH]nc(-c2ccccc2Cl)n1CC1CCCO1 (stereo not drawn)	70.3	-	-	-	-	-
Cc1ccc([N+](=O)[O-])cc1N=C(c1cccc(Br)c1)N1CCOCC1	-	-	-	-	-	-
O=C(OCn1nnc2ccccc2c1=O)c1cn(-c2ccccc2)nc1-c1cccnc1	-	-	-	-	-	97.6
SMILES	HUVEC tox IL1B	TNFa cytotox	VCAM1 TNFa inh	NFkB transloc inh	F-actin modifier	IL1B NFkB pot
Cc1cc(C)cc(C(=O)N2CC(C)OC(C)C2)c1 (stereo not drawn)	-	-	-	-	-	-
Cc1nc2c(n1C1CCCCC1)C(=O)c1ccccc1C2=O	-	-	-	-	-	-
OCCCCCNc1ncnc2ccccc12	-	-	-	-	-	-
O=C(CSc1ncn[nH]1)Nc1ccccc1Sc1ccc(Cl)cc1	-	-	-	-	-	-
CC1Cc2ccccc2N1C(=O)CSc1nnnn1C(C)C (stereo not drawn)	-	-	-	-	-	-
O=C(CN1CCC(C(=O)c2ccc(Cl)cc2)CC1)Nc1ccc2c(c1)OCCO2	-	-	-	-	-	-
Cc1ccc(C(c2nnnn2Cc2ccccc2)N2CCN(Cc3ccccc3)CC2)cc1 (stereo not drawn)	-	-	-	-	-	-
